Composite z-score and z-score data for 16 molecules are collected here from PubChem BioAssay.

Each structure is given as a SMILES string. Calls of active or inactive are those of the source.

Experiment [1] in a line: small molecules captured by biotinylated probe aFSTL3 – biochemical, small-molecule microarray, fluorescence 635/667, stem cell growth factor project, primary screen (AID 1064).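 Also: measures binding of the biotinylated anti-FSTL3 antibody to printed compounds.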 The conditions noted are these: higher = more signal.
Experiment [2] is described as follows: binders from COS7 lysate, DM2A8 probe, primary screen, torsin A project, cell lysate, small-molecule microarray, fluorescence 635/667 (AID 1065). To be noted: higher = more signal, COS7 lysate expressing mutant human TOR1A.
Experiment [3] is described as follows: small molecules captured by biotinylated probe aFGF2 – biochemical, small-molecule microarray, fluorescence 635/667, stem cell growth factor project, primary screen (AID 1067).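 Also: measures binding of biotinylated aFGF2 protein to printed compounds on slides; z-score merges feature fluorescence and signal-to-noise across triplicate slides.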 To be noted: higher = more signal.
Experiment [4] is described as follows: small molecules captured by biotinylated probe aFGF10 – biochemical, small-molecule microarray, fluorescence 635/667, stem cell growth factor project, primary screen (AID 1071).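 Also: score merges 667 nm spot intensity and signal to noise from triplicate slides.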 To be noted: higher = more signal.
For experiment [5], the target named is Neurogenic locus notch homolog protein 2 (Homo sapiens) (UniProt Q04721). The experiment can be described thus: small molecules binding Notch2 protein – biochemical, small-molecule microarray, 635 nm fluorescence, stem cell growth factors, primary screen (AID 1073). To be noted: higher = more signal.
For experiment [6], the target named is Pro-neuregulin-1, membrane-bound isoform (Homo sapiens) (UniProt Q02297). The experiment can be described thus: small molecules binding neuregulin-1 protein – biochemical, small-molecule microarray, fluorescence 635/667, psychiatric disease protein project, primary screen (AID 1075).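 Also: score combines 667 nm spot fluorescence with signal to noise.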 To be noted: NRG1 binding, 635 nm fluorescence, higher = more signal.
The subject of experiment [7] is Neuregulin-1 EGF-like domain. Description: small molecules binding NRG1 EGF domain – biochemical, small-molecule microarray, 635 nm fluorescence, primary screen (AID 1081).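 Also: binding of the protein to compounds printed on small-molecule microarray slides.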 To be noted: higher = more signal.
Experiment [8] can be described thus: FRG1 expression reporter modulators in myotubes – cell-based, C2C12 myotubes, firefly/Renilla luciferase, luminescence, FRG1 inhibition for FSHD, primary screen (AID 1084). To be noted: FRG1 promoter luciferase, higher = more signal, called active from +8 up or from −8 down.
Experiment [9] is described as follows: small molecules captured by biotinylated probe aFST – biochemical, small-molecule microarray, fluorescence 635/667, stem cell growth factor project, primary screen (AID 1086).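 Also: score merges 667 nm fluorescence with signal-to-noise of each printed compound spot.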 The conditions noted are these: higher = more signal.
Experiment [10] is described as follows: binders of probe aHhip on microarray, primary screen, stem cell growth factor project, biochemical, small-molecule microarray, fluorescence 635/667 (AID 1087).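 Also: score merges spot fluorescence at 667nm with spot signal to noise ratio.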 The conditions noted are these: higher = more signal.

Chain of Neurogenic locus notch homolog protein 2 (Homo sapiens) (Q04721 whole entry, looked up, canonical isoform): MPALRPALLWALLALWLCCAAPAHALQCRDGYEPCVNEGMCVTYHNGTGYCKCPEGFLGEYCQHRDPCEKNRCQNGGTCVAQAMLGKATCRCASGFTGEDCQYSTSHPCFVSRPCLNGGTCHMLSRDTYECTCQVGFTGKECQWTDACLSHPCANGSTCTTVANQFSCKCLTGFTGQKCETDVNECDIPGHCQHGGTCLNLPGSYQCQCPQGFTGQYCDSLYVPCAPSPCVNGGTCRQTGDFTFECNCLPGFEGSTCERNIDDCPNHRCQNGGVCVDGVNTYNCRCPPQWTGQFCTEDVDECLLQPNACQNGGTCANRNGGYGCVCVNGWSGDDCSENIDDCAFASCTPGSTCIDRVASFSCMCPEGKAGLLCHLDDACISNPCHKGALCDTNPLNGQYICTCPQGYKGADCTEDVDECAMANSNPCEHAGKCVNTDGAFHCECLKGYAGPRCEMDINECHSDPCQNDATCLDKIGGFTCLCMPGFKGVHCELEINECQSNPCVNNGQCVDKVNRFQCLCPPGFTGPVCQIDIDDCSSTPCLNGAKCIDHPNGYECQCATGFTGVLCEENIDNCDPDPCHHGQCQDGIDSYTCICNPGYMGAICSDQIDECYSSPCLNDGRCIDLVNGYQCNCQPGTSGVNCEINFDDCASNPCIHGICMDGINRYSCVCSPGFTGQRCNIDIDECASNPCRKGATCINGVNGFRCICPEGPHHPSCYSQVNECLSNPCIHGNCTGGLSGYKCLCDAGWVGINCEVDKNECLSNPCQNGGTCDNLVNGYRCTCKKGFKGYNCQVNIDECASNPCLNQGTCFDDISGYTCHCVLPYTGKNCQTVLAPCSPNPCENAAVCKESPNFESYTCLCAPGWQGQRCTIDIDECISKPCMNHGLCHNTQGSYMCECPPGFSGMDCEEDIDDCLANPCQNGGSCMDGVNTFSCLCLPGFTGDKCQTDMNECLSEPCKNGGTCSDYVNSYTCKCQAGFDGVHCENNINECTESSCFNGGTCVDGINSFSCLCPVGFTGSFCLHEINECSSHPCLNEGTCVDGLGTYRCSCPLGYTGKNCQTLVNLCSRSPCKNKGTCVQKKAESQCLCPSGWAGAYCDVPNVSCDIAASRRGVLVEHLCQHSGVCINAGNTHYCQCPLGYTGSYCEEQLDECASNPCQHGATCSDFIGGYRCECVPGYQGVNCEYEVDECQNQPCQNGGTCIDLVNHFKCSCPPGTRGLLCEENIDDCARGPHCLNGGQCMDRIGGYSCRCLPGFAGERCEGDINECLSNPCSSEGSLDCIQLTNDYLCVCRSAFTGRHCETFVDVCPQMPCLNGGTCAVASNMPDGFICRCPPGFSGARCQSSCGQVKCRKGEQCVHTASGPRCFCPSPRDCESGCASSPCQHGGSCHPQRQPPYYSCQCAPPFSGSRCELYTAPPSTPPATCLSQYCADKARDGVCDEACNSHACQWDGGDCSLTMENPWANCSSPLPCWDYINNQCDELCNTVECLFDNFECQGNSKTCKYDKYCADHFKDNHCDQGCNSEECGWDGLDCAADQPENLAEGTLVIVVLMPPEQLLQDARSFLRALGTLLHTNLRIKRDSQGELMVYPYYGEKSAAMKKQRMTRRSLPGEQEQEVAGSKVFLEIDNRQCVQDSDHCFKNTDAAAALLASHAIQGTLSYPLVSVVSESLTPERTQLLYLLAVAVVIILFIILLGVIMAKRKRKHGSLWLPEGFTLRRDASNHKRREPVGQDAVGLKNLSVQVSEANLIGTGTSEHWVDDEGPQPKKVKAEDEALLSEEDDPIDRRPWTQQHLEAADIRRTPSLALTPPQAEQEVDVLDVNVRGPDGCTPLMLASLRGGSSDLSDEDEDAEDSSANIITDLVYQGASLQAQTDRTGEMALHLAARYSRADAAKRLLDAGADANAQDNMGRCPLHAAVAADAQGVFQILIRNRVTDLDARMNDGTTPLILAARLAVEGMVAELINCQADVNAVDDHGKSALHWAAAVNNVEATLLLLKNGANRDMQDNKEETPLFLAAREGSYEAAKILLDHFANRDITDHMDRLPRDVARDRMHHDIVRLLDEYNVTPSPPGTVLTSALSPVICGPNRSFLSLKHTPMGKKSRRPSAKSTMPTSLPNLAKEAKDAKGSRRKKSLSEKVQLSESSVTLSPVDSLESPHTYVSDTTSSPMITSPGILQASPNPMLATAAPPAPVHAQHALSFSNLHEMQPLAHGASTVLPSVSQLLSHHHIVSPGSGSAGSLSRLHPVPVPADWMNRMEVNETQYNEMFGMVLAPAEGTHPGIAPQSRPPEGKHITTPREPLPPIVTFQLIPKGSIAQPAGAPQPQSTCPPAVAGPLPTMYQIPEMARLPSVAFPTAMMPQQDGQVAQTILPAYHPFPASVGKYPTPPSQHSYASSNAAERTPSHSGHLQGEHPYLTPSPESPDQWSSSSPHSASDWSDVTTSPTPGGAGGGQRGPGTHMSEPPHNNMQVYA
Chain of Pro-neuregulin-1, membrane-bound isoform (Homo sapiens) (Q02297 whole entry, looked up, the tested form may be a part, canonical isoform): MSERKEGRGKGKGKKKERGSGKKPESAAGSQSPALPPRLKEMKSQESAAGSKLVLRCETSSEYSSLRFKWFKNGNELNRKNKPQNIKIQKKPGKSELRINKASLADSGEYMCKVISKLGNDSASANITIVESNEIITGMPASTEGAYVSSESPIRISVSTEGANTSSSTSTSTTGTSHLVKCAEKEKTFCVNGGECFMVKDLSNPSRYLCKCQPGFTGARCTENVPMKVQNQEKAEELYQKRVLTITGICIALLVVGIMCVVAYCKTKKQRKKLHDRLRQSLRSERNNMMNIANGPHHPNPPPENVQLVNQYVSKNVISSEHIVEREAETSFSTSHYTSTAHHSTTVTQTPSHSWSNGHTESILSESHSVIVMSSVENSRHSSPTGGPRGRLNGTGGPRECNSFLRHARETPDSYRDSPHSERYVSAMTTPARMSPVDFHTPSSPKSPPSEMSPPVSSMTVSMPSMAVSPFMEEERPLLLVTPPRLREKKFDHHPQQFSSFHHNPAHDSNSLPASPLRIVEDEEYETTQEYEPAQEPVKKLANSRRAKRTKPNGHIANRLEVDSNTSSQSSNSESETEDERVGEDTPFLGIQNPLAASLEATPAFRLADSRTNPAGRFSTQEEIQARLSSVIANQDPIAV

On to `C=C(CCCC)/C(=C/C[C@@H](OC(=O)c1ccncc1)c1ccccc1OCCO)c1cc(C(=O)OC)ccc1OC`, for which the composite z-score is -0.256 in experiment [1]; 0.815 in [2]; -0.0628 in experiment [3]; 0.173 in [4]; 0.791 in experiment [5]; 1.17 in [6]. In addition, the composite z-score is 1.2 in [7], -0.242 in experiment [9] and -0.0296 in [10]. Further, the z-score in [8] is 0.488 (inactive).
Consider `COCCCNC(=O)[C@]1(Cc2ccccc2)N=C(c2ccc(OCCCO)cc2)O[C@@H]1c1ccccc1N=[N+]=[N-]`, for which the composite z-score in experiment [1] amounted to 0.29; in [2], 1.54; in experiment [3] it was 0.12; in experiment [4], 0.632; in experiment [5], 1.02; in experiment [6] it was 0.725. Besides, the results for the composite z-score in [7], in experiment [9] and in experiment [10] were 1.2, 1.47 and -0.0994, respectively. For the same molecule, in experiment [8], the z-score is -0.309 (inactive).
Consider `CC1CC/C=C\[C@H]2OC34C=CCN(Cc5ccccc5)C(=O)[C@H]3N(CCO)C(=O)[C@@H]4C2C(=O)O1` (stereo not given in full), for which the composite z-score was 0.767 in [1]; 2.2 in experiment [2]; -0.0662 in experiment [3]; 1.1 in [4]; -0.821 in [5]; 1.86 in experiment [6]. In addition, the composite z-score in experiment [7] is 1.51; in experiment [9], -0.253; in [10], -0.0994. Further, the z-score in [8] is 0.781 (inactive).
For `O=C1c2ccccc2[C@](Cc2ccccc2I)(C(=O)NCC(F)(F)F)[C@H](c2ccc(CO)cc2)N1Cc1ccccc1`, the composite z-score in experiment [1] was -0.213; in experiment [2] it was -0.0086; in experiment [3], 0.0363; in [4] it was 0.15; in experiment [5], 1.39; in experiment [6], 1.12. Besides, the composite z-score was 1.21 in experiment [7], 0.585 in experiment [9] and 0.0734 in experiment [10]. In addition, the z-score in experiment [8] is -0.508 (inactive).
Take `CN(C)CCCCNC(=O)[C@H]1C[C@H]2C(=O)N[C@@H](CCCC[N+](C)(C)C)C(=O)N2[C@H]1c1cccc(OCCO)c1`: the composite z-score in [1] was -0.235; in experiment [2], 1.09; in experiment [3], -0.116; in experiment [4], -0.0012; in [5], -0.606; in experiment [6], 0.417. Further, the composite z-score in experiment [7] was 1.26; in experiment [9] it was -0.268; in experiment [10], -0.0994. Also, the z-score in experiment [8] was 2.9 (inactive).
In the case of `COc1cccc(C[C@H]2C[C@@H](CO[Si](C(C)C)(C(C)C)C(C)C)N3C(=O)[C@]4(C(C)=O)O[C@]23[C@H]2C(=O)N(C)C(=O)[C@H]24)c1`, the composite z-score in experiment [1] is -0.46; in experiment [2], 0.395; in experiment [3], -0.021; in experiment [4], 0.407; in experiment [5], 0.797; in experiment [6] it was 0.143. The values for the composite z-score in [7], in experiment [9] and in experiment [10] were 0.996, 0.421 and -0.0618, respectively. Besides, the z-score in experiment [8] was 0.165 (inactive).
Turning to `CN1C(=O)C2C=CC(C(O)COCc3ccccc3)N(Nc3ccccc3)C2C1=O` (stereo not given), the composite z-score in experiment [1] is -0.121; in experiment [2] it was 0.165; in [3], 0.308; in experiment [4], 0.389; in experiment [5] it was 1.33; in experiment [6], 0.374. In addition, the figures for the composite z-score in experiment [7], in experiment [9] and in experiment [10] were 1, 0.486 and -0.166, respectively. Also, in [8], the z-score is 0.146 (inactive).
With `C=CCN1C(=O)[C@@]2(O[C@@H](CCn3cc([C@H](O)c4ccccc4)nn3)[C@H]([Si](C)(C)c3ccc(OC)cc3)[C@H]2C)c2cc(NC(=O)c3ccc(OC)cc3)ccc21`, the composite z-score in experiment [1] came to 0.027; in experiment [2], 0.321; in experiment [3], 0.0084; in [4], 0.0737; in [5], 0.147; in experiment [6] it was 0.56. Further, the composite z-score in experiment [7] was determined as 0.531; in experiment [9], 0.101; in [10], 0.185. Further, the z-score in experiment [8] is -1.36 (inactive).
On to `[N-]=[N+]=NCc1ccccc1[C@H]1OC(c2ccc(OCCCO)cc2)=N[C@@]1(Cc1ccccc1N=[N+]=[N-])C(=O)NCCN1CCOCC1`, for which the composite z-score in experiment [1] came to 0.0233; in experiment [2], 0.0401; in [3] it was 0.14; in experiment [4], 0.981; in experiment [5], 1.61; in experiment [6], 1.49. Further, the composite z-score in [7] was 1.1; in [9], 1.21; in experiment [10], 0.113. In addition, the z-score in experiment [8] is 0.342 (inactive).
On to `CCCN1C(=O)[C@@]2(Cc3ccccc3)N=C(c3ccc(OCCCO)cc3)O[C@H]2c2ccccc21`, for which the composite z-score was -0.0679 in [1]; 0.802 in [2]; -0.047 in experiment [3]; 0.186 in experiment [4]; 0.498 in [5]; 0.602 in [6]. Moreover, the figures for the composite z-score in experiment [7], in experiment [9] and in [10] were 1.12, -0.0754 and -0.0573, respectively. Moreover, the z-score in experiment [8] is -1.25 (inactive).
In the case of `COC(=O)C(CC#Cc1ccc2c(c1)[C@]1(C(=O)N2)[C@H](c2ccc(O)cc2)N2[C@H](c3ccccc3)[C@H](c3ccccc3)OC(=O)[C@H]2[C@@H]1C(=O)O)C(=O)OC`, the composite z-score was -0.331 in experiment [1]; -0.11 in experiment [2]; -0.132 in experiment [3]; 0.206 in experiment [4]; 0.63 in experiment [5]; 0.82 in experiment [6]. For the same molecule, the composite z-score came out at 0.798 in experiment [7], 1.25 in experiment [9] and 0.0505 in experiment [10]. For the same molecule, in experiment [8], the z-score was 0.831 (inactive).
Take `O=C1C2C=CC(C(O)c3cccc4ccccc34)N(Nc3ccccc3)C2C(=O)N1c1ccccc1` (stereo not given): the composite z-score is -0.0673 in [1]; 0.113 in experiment [2]; 0.127 in experiment [3]; 0.822 in [4]; 1.61 in experiment [5]; 1.89 in [6]. Also, the composite z-score in experiment [7] was 1.19; in experiment [9], 1.55; in experiment [10] it was -0.261. Besides, the z-score in [8] is -1.41 (inactive).
With `COc1ccccc1CN1C(=O)c2ccccc2[C@@]2(Cc3ccccc3N(C3CC3)C2=O)[C@@H]1c1ccc(CO)cc1`, the composite z-score in [1] is -0.262; in experiment [2], -0.804; in experiment [3], -0.107; in experiment [4], 0.0106; in experiment [5], -0.461; in experiment [6], 0.937. Besides, the composite z-score in experiment [7] is -0.0422; in experiment [9], 0.0845; in [10], -0.164. The z-score in [8] is -0.223 (inactive).
Take `C[N+](C)(C)CCCC[C@@H]1NC(=O)[C@H]2C[C@@H](C(=O)NCCCCCCN)[C@@H](c3cccc(OCCO)c3)N2C1=O`: the composite z-score came to 1.71 in [1]; 1.85 in [2]; 0.0852 in [3]; 0.765 in experiment [4]; 0.791 in experiment [5]; 1.14 in experiment [6]. Besides, the composite z-score in experiment [7] was found to be 1.49; in [9], 0.592; in experiment [10], 1.13. Moreover, the z-score in experiment [8] is 0.029 (inactive).
For the molecule `O=C1O[C@H](c2ccccc2)[C@H](c2ccccc2)N2[C@H]1[C@@H](C(=O)N1CCN(c3ncccn3)CC1)[C@]1(C(=O)Nc3ccc(C#CCCO)cc31)[C@H]2c1ccc(OCCO)cc1`, the composite z-score in [1] came out at 0.0379; in experiment [2], 1.26; in [3] it was 0.0229; in [4], 1.26; in experiment [5] it was 1.53; in experiment [6], 0.826. Also, the figures for the composite z-score in experiment [7], in experiment [9] and in experiment [10] were 0.995, 1.35 and -0.0994, respectively. For the same molecule, the z-score in experiment [8] was 0.0862 (inactive).
On to `O=C1O[C@@H](c2ccccc2)[C@@H](c2ccccc2)N2[C@@H](c3ccc(O)cc3)[C@]3(C(=O)Nc4ccc(C#CC5=CCCCC5)cc43)[C@@H](C(=O)Nc3nc4ccccc4s3)[C@H]12`, for which the composite z-score in experiment [1] was -0.371; in experiment [2], 0.449; in experiment [3], -0.0455; in experiment [4] it was 1.27; in [5] it was 1.5; in [6], 1.34. For the same molecule, the values for the composite z-score in [7], in experiment [9] and in experiment [10] were 1.18, 0.647 and -0.171, respectively. The z-score in experiment [8] is -0.453 (inactive).
